Our source for the outcome and AC50 values is PubChem BioAssay (EPA / NIEHS).

Results filed as inconclusive are left out. Active and inactive are the calls of the source. How the source made its calls, unless noted: active means hit-call score of the fitted dose curve at least 0.9, where 1 is the maximum; inactive means score below 0.9.

Experiment [1] is described as follows: CCTE_Shafer_MEA_dev_firing_rate_mean: CCTE's Neural Network Formation Assay for Mean Firing Rate, Shafer Lab (AID 2284031). The method, boiled down: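 Primary rat cortical neurons on 48-well MEA plates, exposed from plating day 0 with dosing renewed on DIV 5 and 9. Mean well firing rate over active electrodes, recorded days 5, 7, 9, 12, summarised as trapezoidal AUC.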

Experiment [2] can be described thus: CCTE_Shafer_MEA_dev_per_burst_spike_percent: CCTE's Neural Network Formation Assay for Percent of Spikes in a Burst, Shafer Lab (AID 2284032). A digest of the protocol:
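Rat primary cortical neurons on 16-electrode MEA wells, dosed from plating day 0 for 12 days with renewal on DIV 5 and 9; spikes-in-bursts percentage averaged over bursting electrodes, collapsed as AUC across days 5, 7, 9, 12; loss direction versus DMSO.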

Experiment [3] is described as follows: CCTE_Shafer_MEA_dev_active_electrodes_number: CCTE's Neural Network Formation Assay for Number of Active Electrodes, Shafer Lab (AID 2284040; active means hit-call score of the fitted dose curve at least 0.9, where 1 is the maximum). The method, boiled down:
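Primary rat cortical neurons on 16-electrode MEA wells, exposed from day 0 through day 12 with compound renewed at DIV 5 and 9 feeds. Active electrodes (mean firing ≥5 spikes/min) counted at DIV 5, 7, 9, 12; trapezoidal AUC across days, loss-of-signal versus DMSO.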

Experiment [4] can be described thus: CCTE_Shafer_MEA_dev_bursting_electrodes_number: CCTE's Neural Network Formation Assay for Number of Bursting Electrodes, Shafer Lab (AID 2284043; active means hit-call score of the fitted dose curve at least 0.9, where 1 is the maximum). The method, boiled down:
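Read-out is the per-well number of electrodes bursting at least once every 2 minutes, recorded on days 5, 7, 9 and 12 and collapsed by trapezoidal area under the curve. Cultures were primary rat cortical neurons on MEA plates, treated continuously from plating.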

Experiment [5] in a line: CCTE_Shafer_MEA_dev_per_burst_interspike_interval: CCTE's Neural Network Formation Assay for Burst Interspike Interval, Shafer Lab (AID 2284044).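 Further: mean spike spacing inside bursts as AUC over recordings on days 5 7 9 12.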 The method, boiled down:
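Spontaneous activity of maturing rat cortical networks is recorded on DIV 5, 7, 9 and 12 under chronic compound exposure beginning at plating. Endpoint: burst interspike interval well-mean, collapsed into trapezoidal AUC and fitted in the negative direction relative to DMSO.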

Experiment [6] is described as follows: CCTE_Shafer_MEA_dev_burst_duration_mean: CCTE's Neural Network Formation Assay for Mean Burst Duration, Shafer Lab (AID 2284045). The method, boiled down:
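Read-out: average first-to-last-spike interval within single-electrode bursts, averaged over bursting electrodes per well, then summarised as area under the curve across days 5, 7, 9 and 12. Developing rat cortical networks were exposed from day 0.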

A short description of experiment [7]: CCTE_Shafer_MEA_dev_interburst_interval_mean: CCTE's Neural Network Formation Assay for Mean Interburst Interval, Shafer Lab (AID 2284046).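 Further: curve fitted for decrease in interburst interval relative to DMSO.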 A digest of the protocol: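 Primary rat cortical neurons on PEI-coated 48-well MEA plates (laminin added with cells at plating) (16 electrodes/well), exposed from plating day 0 with renewal at DIV 5 and 9. Mean inter-burst interval averaged over bursting electrodes, AUC across days 5, 7, 9, 12; DMSO baseline.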

Experiment [8] can be described thus: CCTE_Shafer_MEA_dev_network_spike_number: CCTE's Neural Network Formation Assay for Number of Network Spikes, Shafer Lab (AID 2284048).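 Further: synchronized bursts across electrodes counted on days 5 7 9 12 and integrated as AUC.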 A digest of the protocol: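 Developing networks of primary rat cortical neurons are treated over 12 days starting at plating, with media and compound fully replaced on DIV 5 and 9. Network spike counts from four recording days are integrated as trapezoidal AUC.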

A short description of experiment [9]: CCTE_Shafer_MEA_dev_network_spike_peak: CCTE's Neural Network Formation Assay for Mean Number of Electrodes in Network Spike, Shafer Lab (AID 2284049). A digest of the protocol: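 Rat cortical primary culture, 1.5 x 10^5 cells/well, 48-well MEA (16 electrodes/well). Dosing day 0 through DIV 12, full media/compound exchange DIV 5, 9. AxIS adaptive spike detection; AUC over days 5/7/9/12; loss-of-signal vs DMSO.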

Experiment [10] in a line: CCTE_Shafer_MEA_dev_spike_duration_mean: CCTE's Neural Network Formation Assay for Mean Spike Duration, Shafer Lab (AID 2284051).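 Further: mean network spike duration pooled as area under curve over DIV 5 to 12 recordings.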 A digest of the protocol:
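Spontaneous activity was recorded on days 5, 7, 9 and 12 from rat cortical cultures grown on microelectrode arrays and dosed continuously from day 0, with media and compound renewed after the DIV 5 and 9 recordings. Network-spike duration was collapsed by area under the curve.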

Experiment [11] can be described thus: CCTE_Shafer_MEA_dev_per_network_spike_spike_number_mean: CCTE's Neural Network Formation Assay for Mean Number of Spikes in a Network Spike, Shafer Lab (AID 2284053). A digest of the protocol:
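Mean spike count within each network spike, taken in a 0.05 s window at its peak, was recorded on days 5, 7, 9 and 12 and integrated as trapezoidal area under the curve. Rat cortical cultures on MEA plates received continuous compound from day 0, refreshed at medium changes on DIV 5 and 9.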

Experiment [12] in a line: CCTE_Shafer_MEA_dev_per_network_spike_spike_percent: CCTE's Neural Network Formation Assay for Percent of Spikes in a Network Spike, Shafer Lab (AID 2284054). A digest of the protocol:
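Rat primary cortical cultures, 1.5 x 10^5 cells/well on MEA. Continuous compound exposure d0–12, medium/compound renewed DIV 5, 9. Network-spike spike % (0.05 s peak window), AUC over 4 recordings, DMSO baseline.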

Experiment [13] is described as follows: CCTE_Shafer_MEA_dev_LDH: CCTE's Lactate Dehydrogenase Assay for Cytotoxicity in the Neural Network Formation Assay, Shafer Lab (AID 2284068; active means hit-call score of the fitted dose curve at least 0.9, where 1 is the maximum;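 further: exposure for twelve days from plating with re-dosing on DIV 5 and 9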). The method, boiled down: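 Primary rat cortical neurons were cultured on PEI-coated MEA plates and exposed from plating through day 12, with compound renewed at medium changes on DIV 5 and 9. LDH activity was read spectrophotometrically; loss of signal versus DMSO indicates reduced viability.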

Experiment [14] is described as follows: CCTE_Shafer_MEA_dev_AB: CCTE's Alamar Blue Assay for Cytotoxicity in the Neural Network Formation Assay, Shafer Lab (AID 2284083; active means hit-call score of the fitted dose curve at least 0.9, where 1 is the maximum;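 further: resazurin reduction fluorescence as viability of cultured neurons; twelve days of exposure from plating with re-dosing on DIV 5 and 9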). A digest of the protocol:
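Resazurin fluorescence, relative to DMSO, gauges viability after twelve days of exposure that began at plating of rat cortical neurons (1.5 x 10^5 cells/well, 48-well MEA); treatment renewed with full medium exchange on DIV 5 and 9.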
A general note: Resazurin is reduced to fluorescent resorufin, in cell work by metabolically active cells.

Experiment [15] is described as follows: CCTE_Shafer_MEA_dev_mutual_information_norm: CCTE's Neural Network Formation Assay for Mutual Information Normalization, Shafer Lab (AID 2284091). The method, boiled down:
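Developing rat cortical networks on 16-electrode MEA wells are treated throughout formation (DIV 0–12). Shared electrode information is recorded four times, converted to area-under-curve, and fitted for decreases against DMSO vehicle.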

Experiment [16] is described as follows: CCTE_Shafer_MEA_dev_correlation_coefficient_mean: CCTE's Neural Network Formation Assay for Mean Correlation Coefficient, Shafer Lab (AID 2284093). The method, boiled down: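 Primary rat cortical neurons on PEI-coated 48-well MEA plates (16 electrodes/well) were exposed from plating day 0 through DIV12, with compound renewed at DIV5 and 9. Pairwise spike correlations were averaged per well; trapezoidal AUC across DIV5, 7, 9, 12.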

Experiment [17] can be described thus: UKN2_HCS_IMR90_neural_migration: University of Konstanz (UKN) Leist Lab Neural Crest Cell Migration Assay in human induced IMR90 Pluripotent Stem Cells (UKN2) (AID 2284204). Conditions: actives raise or lower the signal. A digest of the protocol:
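Migration of human IMR90-derived neural crest cells into a stopper-defined gap is imaged after 24 h chemical treatment. Activity is fitted bidirectionally relative to DMSO.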

Experiment [18] is described as follows: IUF_NPC1b_proliferation_BrdU_72hr: Leibniz Research Institute for Environmental Medicine (IUF) 72-hour Neural Progenitor Cell Bromodeoxyuridine (BrdU) Proliferation Assay (NPC1b) (AID 2284207). A digest of the protocol:
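Proliferation of primary human neural progenitor cells: 72 h compound treatment at 37C, 5% CO2, pH 7.2-7.6, in EGF/FGF-containing medium. Readout is BrdU uptake (last 16 h) by chemiluminescent ELISA, normalised to DMSO.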

The nature of experiment [19]: IUF_NPC1a_proliferation_area_72hr: Leibniz Research Institute for Environmental Medicine (IUF) 72-hour Neural Progenitor Cell Proliferation Area Assay (NPC1a) (AID 2284208). A digest of the protocol:
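Measured in 3D suspension: each well held one primary hNPC sphere grown with EGF and FGF at pH 7.2-7.6. Compound stayed on for 72 h, then area was imaged; spheres lacking growth factors defined reduced proliferation.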

Experiment [20] in a line: IUF_NPC1_viability_72hr: Viability Assessment at 72 hours in the Leibniz Research Institute for Environmental Medicine (IUF) Neural Progenitor Cell Proliferation Assay (NPC1) (AID 2284209). A digest of the protocol:
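Single spheres (0.25-0.35 mm) of human fetal cortex-derived neural progenitor cells were grown in proliferation medium with EGF and FGF at 37C and 5% CO2. They were exposed for 72 h without renewal, and viability was read by alamar blue resorufin fluorescence.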

Experiment [21] in a line: CCTE_Mundy_HCI_Cortical_Synap_Neur_Matur_NeuriteSpotCountPerNeuriteLength: CCTE's Synaptogenesis and Neurite Maturation Assay in rat cortical cells for Neurite Spot Count per Neurite Length, Mundy Lab (AID 2284210). A digest of the protocol: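 Primary rat cortical neurons, compound exposure DIV 7–12, 288.33 h endpoint. Hoechst, anti-MAP2 and anti-synaptophysin labelling; neurite-associated puncta per neurite length scored by automated imaging relative to DMSO controls.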

Experiment [22] can be described thus: CCTE_Mundy_HCI_Cortical_Synap_Neur_Matur_BPCount: CCTE's Synaptogenesis and Neurite Maturation Assay in rat cortical cells for Branch Point Count, Mundy Lab (AID 2284211). A digest of the protocol: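 Rat primary cortical cultures, AraC added DIV 5; chemicals dosed DIV 7 through DIV 12. Fixed cells stained for MAP2, synaptophysin and Hoechst; neurite branch points counted by automated high-content imaging, fitted relative to DMSO.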

As a reminder, the AC50 is the midpoint of the concentration-response curve, whichever way the signal moves. Consider `CCc1ccccc1`, for which the result in experiment [1], in experiment [2], in experiment [3], in experiment [4], in experiment [5] and in experiment [6] was inactive. The outcome in experiment [7], in experiment [8], in experiment [9], in experiment [10], in experiment [11] and in experiment [12] was inactive. Besides, the compound was classed as inactive in [15], in experiment [16], in experiment [17], in experiment [19], in experiment [20] and in experiment [21]. In [22], the outcome was inactive. In addition, the concentration at half-maximal activity (AC50) in experiment [13] is 0.299 µM (active); in experiment [14], 0.476 µM (active); in [18] it was 12.7 µM (active).
